Compound activity: PubChem BioAssay, several laboratories
Most compounds without a hit are left out; they make up all but 1.6% or so of the library.
PfHsp40 rescue: rescue of yeast from PfHsp40 toxicity, primary screen, S. cerevisiae, ATP luminescence; growth rescue, % at 12.5 µM; 0.68% of 340,000 active; S. cerevisiae expressing PfHsp40, growth rescue; in the data active = growth rescue above about 28%, passing the limit was not always enough;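 note: yeast W303a lacking pdr1 and pdr3 grown in galactose medium; growth measured after three days at 30 °C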
BJeLR lethal: MLPCN primary cell-based screen for lethality selective to Ras in HRASV12 cells. BJeLR (HRASV12) viability, CellTiter-Glo ATP luminescence, 48 h. inhibition, % (no concentration beside the values). 0.17% of 300,000 active. AID 1554, 2009; in the data active = inhibition above about 50%
CCHFV vOTU inh: CCHFV vOTU protease inhibitors, primary screen, biochemical, Pep-AMC substrate, fluorescence | Crimean-Congo hemorrhagic fever virus L polyprotein viral ovarian tumor (vOTU) protease … | inhibition, % at 11.5 µM | 0.55% of 370,000 active; in the data active = inhibition above about 30%; note: 0% = vehicle wells with enzyme and 100% = no enzyme wells
RN4220 kill: growth inhibition of S. aureus RN4220, primary screen, OD600 | 0.33% of 330,000 active | inhibition, % (test concentration not listed) | AID 1259311, 2017 | 16 h; in the data active = inhibition above about 85%;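 note: plate controls were untreated cells for no effect and reference antibiotic for full effect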
ugtP null kill: growth inhibition of ugtP-null S. aureus, primary screen, RN4220 ugtP deletion, OD600; 0.54% of 330,000 active; 16 h; growth inhibition, % (concentration not given with the values); in the data active = growth inhibition above about 68%;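 note: plate controls were untreated wells for no effect and antibiotic for full effect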
Active calls of the source: *.

Screening CCOc1ccccc1OCCn1ncc2ccc(OC)c(OC)c2c1=O returned PfHsp40 rescue 0, BJeLR lethal 0, CCHFV vOTU inh 3, RN4220 kill 3 and ugtP null kill 3.
For N#Cc1c(N=Cc2ccc(-c3ccccc3C(=O)O)o2)sc2c1CCCC2 the results were RN4220 kill 6 and ugtP null kill 8.
For C=CCc1cc(C=O)cc(OCC)c1OCc1ccc(Cl)cc1 the results were PfHsp40 rescue -1, BJeLR lethal -8, CCHFV vOTU inh -12, RN4220 kill -17 and ugtP null kill 99*.
Screening CSc1ncccc1C(=O)OCC(=O)N1CC2(C)CC1CC(C)(C)C2 (stereo not drawn) returned PfHsp40 rescue 1, CCHFV vOTU inh -8, RN4220 kill 2 and ugtP null kill -6.
`O=C(O)CC(Cc1ccc(Cl)cc1)C(=O)Nc1ccc([N+](=O)[O-])cc1` (stereo not drawn) gave PfHsp40 rescue 0, BJeLR lethal -4, CCHFV vOTU inh 3, RN4220 kill 5 and ugtP null kill 11.
`COC(=O)[C@@]1(Cc2ccc(OC)cc2)C2C(=CC(=O)C2CC(=O)C(=O)N2CCCC2)CN1C(=O)c1ccccc1` (stereo partly drawn) gave RN4220 kill 0 and ugtP null kill 1.
`Cc1[nH]n(C2=NCCS2)c(=O)c1N=Nc1cccc(C(F)(F)F)c1` gave PfHsp40 rescue inconclusive, BJeLR lethal 10, CCHFV vOTU inh -10, RN4220 kill 99* and ugtP null kill 99*.
`O=S1(=O)C=C(Sc2nnc(-c3ccccc3)o2)c2ccccc21` gave PfHsp40 rescue 1, BJeLR lethal 43, RN4220 kill 93* and ugtP null kill 91*.
O=C(N/N=C/c1ccc[nH]1)c1sc2ccccc2c1Cl was read as PfHsp40 rescue 498*, BJeLR lethal -10 and CCHFV vOTU inh -2.
For CCOC(=O)CSc1nc2c(c(=O)n1-c1ccc(OCC)cc1)SCC2 the results were PfHsp40 rescue 40*, BJeLR lethal -10, CCHFV vOTU inh 1, RN4220 kill 4 and ugtP null kill -1.
Cc1cccnc1Nc1nc(-c2ccccc2)cs1 was read as PfHsp40 rescue 1, BJeLR lethal 11, CCHFV vOTU inh -12, RN4220 kill -2 and ugtP null kill 25.
CC1=C(C(=O)OCC(Cl)(Cl)Cl)N2C(=O)C(NC(=O)Cc3ccccc3)C2SC1 (stereo not drawn) was read as PfHsp40 rescue -1, BJeLR lethal 4, CCHFV vOTU inh 4, RN4220 kill 4 and ugtP null kill 14.
For Cc1ccc(S(=O)(=O)N2[C@@H](c3ccc(Cl)cc3)C(C(=O)O)=CC[C@H]2c2ccc(C(C)C)cc2)cc1 the results were PfHsp40 rescue 6, CCHFV vOTU inh 27, RN4220 kill 25 and ugtP null kill 57.
For NC(=O)CCC1NC(=O)C(Cc2ccc(O)cc2)NC(=O)c2cc([N+](=O)[O-])cc(F)c2OCCC(C(N)=O)NC1=O (stereo not drawn) the results were RN4220 kill 8 and ugtP null kill 2.
Screening O=C1NCC(Cc2cccc3ccccc23)N(CCc2cc(C(F)(F)F)cc(C(F)(F)F)c2)C1=O (stereo not drawn) returned RN4220 kill 1 and ugtP null kill 6.
C=CCn1c(SCc2c(C)noc2C)nc2sc3c(c2c1=O)CCCCC3 was read as PfHsp40 rescue -1, BJeLR lethal -5, CCHFV vOTU inh -3, RN4220 kill 4 and ugtP null kill 88*.
For COc1ccccc1C(=O)NC(=S)Nc1ccc(N2CCCC2)cc1 the results were PfHsp40 rescue 0, BJeLR lethal -10, CCHFV vOTU inh 7, RN4220 kill 3 and ugtP null kill 1.
`CCOc1cccc(C=NNc2ccc(S(=O)(=O)N(CC)CC)cn2)c1O` gave RN4220 kill 20 and ugtP null kill 100*.
Screening NC1=NCC(CC2CCCCC2)N1CCc1cc(C(F)(F)F)cc(C(F)(F)F)c1 (stereo not drawn) returned RN4220 kill 101* and ugtP null kill 101*.
Screening C=C1CC2C3CCc4cc(OC)ccc4C3CC[C@]12C (stereo partly drawn) returned RN4220 kill -10 and ugtP null kill 89*.
Cc1cc(C)nc(NN=CC2=C(N3CCOCC3)/C(=C\c3ccc(Cl)cc3)CC2)n1 was read as RN4220 kill 5 and ugtP null kill 1.
Screening O=C(c1ccccc1F)n1c2c(c3ccccc31)CCCC2 returned PfHsp40 rescue -2, BJeLR lethal 12, CCHFV vOTU inh -3, RN4220 kill -12 and ugtP null kill 93*.
Screening O=C(CCN1C(=O)/C(=C/c2ccccc2Cl)SC1=S)NC1=NCCS1 returned PfHsp40 rescue -2, BJeLR lethal -3, CCHFV vOTU inh -8, RN4220 kill 3 and ugtP null kill 87*.
Screening O=c1[nH]c2ccc(S(=O)(=O)N3CCN(c4ccccc4F)CC3)cc2s1 returned PfHsp40 rescue 9, BJeLR lethal -13, CCHFV vOTU inh -2, RN4220 kill -12 and ugtP null kill 101*.
Screening Cc1[nH]c2ccccc2c1C=NNc1nncn1N returned RN4220 kill 6 and ugtP null kill 2.
CCOC1OC(C(=O)N2CCOCC2)=CC(c2cn(C(C)=O)c3ccccc23)C1CCCO (stereo not drawn) was read as RN4220 kill 4 and ugtP null kill -1.
`COC(=O)C1=NN(C(=O)c2cccc(Br)c2)C(O)(c2ccc(Cl)cc2)C1` (stereo not drawn) gave PfHsp40 rescue 494*, BJeLR lethal 3, CCHFV vOTU inh 16, RN4220 kill 22 and ugtP null kill -11.
COc1cc(Cc2cnc(N)nc2N)cc(OC)c1OC was read as PfHsp40 rescue 2, BJeLR lethal 6, CCHFV vOTU inh -3, RN4220 kill 98* and ugtP null kill 100*.
`COc1cccc2c1C(=O)c1c(O)c3c(c(O)c1C2=O)C[C@@](O)(C(=O)CO)C[C@@H]3O[C@H]1C[C@H](N)[C@@H](O)[C@H](C)O1` gave PfHsp40 rescue 11 and BJeLR lethal 74*.
Oc1c(Cl)cc(Cl)c2c1NCCC2 was read as PfHsp40 rescue 87*, BJeLR lethal -8 and CCHFV vOTU inh 0.
`Cc1cccc(N2C(=O)C=CC2=O)c1` gave PfHsp40 rescue 1, CCHFV vOTU inh -2, RN4220 kill -1 and ugtP null kill 0.
For COc1ccc(C2CC(c3ccccc3)=NN2C(=O)CCC(=O)O)cc1 (stereo not drawn) the results were PfHsp40 rescue 0, BJeLR lethal 0 and CCHFV vOTU inh 3.
For Oc1ccccc1-[n+]1c(-c2ccccc2)cc(-c2ccccc2)cc1-c1ccccc1 the results were PfHsp40 rescue 0, BJeLR lethal 10 and CCHFV vOTU inh 14.
For Cc1cccc(-n2c3nc(=O)[nH]c(=O)c-3cc3cc([N+](=O)[O-])ccc32)c1 the results were PfHsp40 rescue 0, BJeLR lethal 21, CCHFV vOTU inh 21, RN4220 kill 10 and ugtP null kill 8.
